Results filed as inconclusive are left out. The source made the active and inactive calls. Calls follow the shape of the dose curve; as a rule, active = well fitted inhibition curve with a large enough effect; inconclusive = small, poorly fitted or top-dose-only effect; inactive = flat fitted curve, though single readings scatter.
Experiments:
Test in all cases: qHTS profiling for inhibitors of Plasmodium falciparum proliferation (AID 504749); also: nearly all actives have a fitted effect of over 60% in size
Conditions in all cases: P. falciparum in erythrocytes, SYBR Green DNA, 72 h; series mostly up to 28.7 µM
CP329 = tested on: CP329
In short: (§1)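 Infected RBCs, 0.3% parasitemia/2.5% Hct final; cpd 72 h, 37 C, 5% CO2; lysis buffer with saponin/triton/SYBR Green I, o/n RT dark; FI 485/535; norm. to artemisinin (0.29 uM) and DMSO.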

CP335 = tested on: CP335
In short: as §1

DFO2036 = tested on: DFO2036
In short: as §1

DIV14 = tested on: DIV14
In short: as §1

DIV17 = tested on: DIV17
In short: as §1

DIV30 = tested on: DIV30
In short: as §1

Dd2 = tested on: Dd2
In short: as §1

ECU = tested on: ECU
In short: as §1

FAB9 = tested on: FAB9
In short: as §1

GB4 = tested on: GB4
In short: as §1

HB3 = tested on: HB3
In short: as §1

ICS = tested on: ICS
In short: as §1

JCK = tested on: JCK
In short: as §1

N140 = tested on: N140
In short: as §1

P93_24 = tested on: P93_24
In short: as §1

P94_40 = tested on: P94_40
In short: as §1

PAD = tested on: PAD
In short: as §1

PC15 = tested on: PC15
In short: as §1

PC26 = tested on: PC26
In short: as §1

PC49 = tested on: PC49
In short: as §1

Measured: Potency
Potency is read from the fitted curve at half-maximal effect.

NS(=O)(=O)c1cc2c(cc1Cl)NC=NS2(=O)=O
inactive: CP329 | CP335 | DFO2036 | DIV14 | DIV17 | DIV30 | Dd2 | ECU | FAB9 | GB4 | HB3 | ICS | JCK | N140 | P93_24 | P94_40 | PAD | PC15 | PC26 | PC49

N=c1nc(N2CCCCC2)cc(N)n1O
inactive: CP329 | CP335 | DFO2036 | DIV14 | DIV17 | DIV30 | Dd2 | ECU | FAB9 | GB4 | HB3 | ICS | JCK | N140 | P93_24 | P94_40 | PAD | PC15 | PC26 | PC49

Cc1[nH]c(=O)c(C#N)cc1-c1ccc2nccn2c1
inactive: CP329 | CP335 | DFO2036 | DIV14 | DIV17 | DIV30 | Dd2 | ECU | FAB9 | GB4 | HB3 | ICS | JCK | N140 | P93_24 | P94_40 | PAD | PC15 | PC26 | PC49

O=c1n(CCCN2CCN(c3cccc(Cl)c3)CC2)nc2ccccn12
inactive: CP329 | CP335 | DFO2036 | DIV14 | DIV17 | DIV30 | Dd2 | ECU | FAB9 | GB4 | HB3 | ICS | JCK | N140 | P93_24 | P94_40 | PAD | PC15 | PC26 | PC49

N[C@@H]1CONC1=O
inactive: CP329 | CP335 | DFO2036 | DIV14 | DIV17 | DIV30 | Dd2 | ECU | FAB9 | GB4 | HB3 | ICS | JCK | N140 | P93_24 | P94_40 | PAD | PC15 | PC26 | PC49

Nc1nc2c(ncn2COCCO)c(=O)[nH]1
inactive: CP329 | CP335 | DFO2036 | DIV14 | DIV17 | DIV30 | Dd2 | ECU | FAB9 | GB4 | HB3 | ICS | JCK | N140 | P93_24 | P94_40 | PAD | PC15 | PC26 | PC49

Cc1ccc(N(CC2=NCCN2)c2cccc(O)c2)cc1
inactive: CP329 | CP335 | DFO2036 | DIV14 | DIV17 | DIV30 | Dd2 | ECU | FAB9 | GB4 | HB3 | ICS | JCK | N140 | P93_24 | P94_40 | PAD | PC15 | PC26 | PC49

CC(C[N+](C)(C)C)OC(N)=O (centres undefined)
inactive: CP329 | CP335 | DFO2036 | DIV14 | DIV17 | DIV30 | Dd2 | ECU | FAB9 | GB4 | HB3 | ICS | JCK | N140 | P93_24 | P94_40 | PAD | PC15 | PC26 | PC49

NCCc1ccc(O)c(O)c1
inactive: CP329 | CP335 | DFO2036 | DIV14 | DIV17 | DIV30 | Dd2 | ECU | FAB9 | GB4 | HB3 | ICS | JCK | P93_24 | P94_40 | PAD | PC15 | PC26 | PC49

CC(C)NCC(O)COc1ccc(COCCOC(C)C)cc1 (centres undefined)
inactive: CP329 | CP335 | DFO2036 | DIV14 | DIV17 | DIV30 | Dd2 | ECU | FAB9 | GB4 | HB3 | ICS | JCK | N140 | P93_24 | P94_40 | PAD | PC15 | PC26 | PC49

Clc1cccc(Cl)c1NC1=NCCN1
inactive: CP329 | CP335 | DFO2036 | DIV14 | DIV17 | DIV30 | Dd2 | ECU | FAB9 | GB4 | HB3 | ICS | JCK | N140 | P93_24 | P94_40 | PAD | PC15 | PC26 | PC49

CC(c1cc2ccccc2s1)N(O)C(N)=O (centres undefined)
inactive: CP329 | CP335 | DFO2036 | DIV14 | DIV17 | DIV30 | Dd2 | ECU | FAB9 | GB4 | HB3 | ICS | JCK | N140 | P93_24 | P94_40 | PAD | PC15 | PC49

Cc1cn[nH]c1
inactive: CP329 | CP335 | DFO2036 | DIV14 | DIV17 | DIV30 | Dd2 | ECU | FAB9 | GB4 | HB3 | ICS | JCK | N140 | P93_24 | P94_40 | PAD | PC15 | PC26 | PC49

CC(=O)Oc1ccccc1C(=O)O
inactive: CP329 | CP335 | DFO2036 | DIV14 | DIV17 | DIV30 | Dd2 | ECU | FAB9 | GB4 | HB3 | ICS | JCK | N140 | P93_24 | P94_40 | PAD | PC15 | PC49

CCc1ccc(CCOc2ccc(CC3SC(=O)NC3=O)cc2)nc1 (centres undefined)
inactive: CP329 | CP335 | DFO2036 | DIV14 | DIV17 | DIV30 | Dd2 | ECU | FAB9 | GB4 | HB3 | ICS | JCK | N140 | P93_24 | P94_40 | PAD | PC15 | PC26 | PC49

N#Cc1ccc(C(c2ccc(C#N)cc2)n2cncn2)cc1
inactive: CP329 | CP335 | DFO2036 | DIV14 | DIV17 | DIV30 | Dd2 | ECU | FAB9 | GB4 | HB3 | ICS | JCK | N140 | P93_24 | P94_40 | PAD | PC15 | PC26 | PC49

CCCCNc1cc(C(=O)O)cc(S(N)(=O)=O)c1Oc1ccccc1
inactive: CP329 | CP335 | DFO2036 | DIV14 | DIV17 | DIV30 | Dd2 | ECU | FAB9 | GB4 | HB3 | ICS | JCK | N140 | P93_24 | P94_40 | PAD | PC15 | PC26 | PC49

NNCCc1ccccc1
inactive: CP329 | CP335 | DFO2036 | DIV14 | DIV17 | DIV30 | Dd2 | ECU | FAB9 | GB4 | HB3 | JCK | N140 | P93_24 | PAD | PC15 | PC26 | PC49

Cc1[nH]c(=O)c(C#N)cc1-c1ccncc1
inactive: CP329 | CP335 | DFO2036 | DIV14 | DIV17 | DIV30 | Dd2 | ECU | FAB9 | GB4 | HB3 | ICS | JCK | N140 | P93_24 | P94_40 | PAD | PC15 | PC26 | PC49

NC(=O)c1cnccn1
inactive: CP329 | CP335 | DFO2036 | DIV14 | DIV17 | DIV30 | Dd2 | ECU | FAB9 | GB4 | HB3 | ICS | JCK | N140 | P93_24 | P94_40 | PAD | PC15 | PC26 | PC49

O=C1CCC(N2C(=O)c3ccccc3C2=O)C(=O)N1 (centres undefined)
inactive: CP329 | CP335 | DFO2036 | DIV14 | DIV17 | DIV30 | Dd2 | ECU | FAB9 | GB4 | HB3 | ICS | JCK | N140 | P93_24 | P94_40 | PAD | PC15 | PC26 | PC49

O=c1[nH]cnc2[nH]ncc12
inactive: CP329 | CP335 | DFO2036 | DIV14 | DIV17 | DIV30 | Dd2 | ECU | FAB9 | GB4 | HB3 | ICS | JCK | N140 | P93_24 | P94_40 | PAD | PC15 | PC26 | PC49

Nc1ccc(S(=O)(=O)Nc2ccnn2-c2ccccc2)cc1
inactive: CP329 | CP335 | DFO2036 | DIV14 | DIV17 | DIV30 | Dd2 | ECU | FAB9 | GB4 | HB3 | ICS | JCK | N140 | P93_24 | P94_40 | PAD | PC15 | PC26 | PC49

NCCCC(N)(C(=O)O)C(F)F (centres undefined)
inactive: CP329 | CP335 | DFO2036 | DIV14 | DIV17 | DIV30 | Dd2 | ECU | FAB9 | GB4 | HB3 | ICS | JCK | N140 | P93_24 | P94_40 | PAD | PC15 | PC26 | PC49

CNC[C@H](O)c1cccc(O)c1
inactive: CP329 | DFO2036 | DIV14 | DIV17 | DIV30 | Dd2 | ECU | FAB9 | GB4 | HB3 | ICS | JCK | N140 | P93_24 | P94_40 | PC15 | PC26 | PC49

CCOC(=O)C1=C[C@]2(CC)CCCN3CCc4c(n1c1ccccc41)[C@@H]32
active: DIV14 12 µM | DIV17 15.1 µM | DIV30 13.5 µM | ICS 8.91 µM | N140 12.6 µM | P93_24 12.6 µM | PC26 15.1 µM

Clc1ccc(Nc2nnc(Cc3ccncc3)c3ccccc23)cc1
inactive: CP329 | DFO2036 | FAB9 | GB4 | HB3 | JCK | PC15 | PC26 | PC49
active: ECU 14.1 µM

C1COC(NC(C2CC2)C2CC2)=N1
active: PAD 11.2 µM
inactive: CP335 | DIV30 | Dd2 | FAB9 | HB3 | JCK | PC15 | PC49
